# Results reported in ChEMBL document CHEMBL3988442, “University of Dundee, Small-Polar-MMV Screening Library” (2021).
# Screen size: about 69,000 compounds; about 1,000 (1.4%) showed an effect of 50% or more. The entries come from a sample that favours strong results as a whole.
# Test system: Leishmania donovani
# Test: Leishmania intramacrophage assay
# Format: functional, organism-based
# Parameters: scale not given: in the data most compounds retested in dose-response had high values
compound,measurement,setting,value
OCCN1CCC(CNCc2ccc(Br)cc2)CC1,Percent Effect,"30.3 µM, […]",77.88%
Cc1ccc(CNCC2CCN(CCO)CC2)cc1,Percent Effect,"30.3 µM, […]",-12.85%
Cn1cc(CC2CC(=O)N(Cc3ccccc3OC(F)F)C2=O)cn1 (stereo not given),Percent Effect,"30.3 µM, […]",7.915%
Cl.NC1CCN(C(=O)c2c(F)cccc2Br)CC1,Percent Effect,"30.3 µM, […]",2.162%
COc1ccc([C@@H]2CN(c3cnccn3)C[C@H]2N(C)C)cc1,Percent Effect,"30.3 µM, […]",-8.819%
CC(C)Cn1cc(NC(=O)NC(C)(C)c2nccs2)cn1,Percent Effect,"30.3 µM, […]",-3.295%
CCN(CC1CN(Cc2nccn2CC)CCO1)c1cccnn1 (stereo not given),Percent Effect,"30.3 µM, […]",7.569%
CCS(=O)(=O)N1CCC(NC(=O)c2cc(C(C)C)ccc2O)CC1,Percent Effect,30 µM,11.27%
CC(=O)N1CCC1c1cc(N2CCNC(=O)C2)nc(C)n1 (stereo not given),Percent Effect,"30.3 µM, […]",23.92%
Cc1cnc(CN2CCCC(c3cc(C(N)=O)[nH]n3)C2)o1 (stereo not given),Percent Effect,"30 µM, 30.03 µM",5%
c1ccc(-c2nnc(CN3CCOC(Cn4cccn4)C3)o2)cc1 (stereo not given),Percent Effect,30 µM,14.93%
Cn1ncc2c1CN(Cc1cccnc1)CC2COCC1CC1.O=C(O)C(F)(F)F.O=C(O)C(F)(F)F.O=C(O)C(F)(F)F (stereo not given),Percent Effect,"30 µM, 30.03 µM",26.28%
Cn1ncc2c1CN(Cc1ccccc1F)CC2COCC1CC1.O=C(O)C(F)(F)F.O=C(O)C(F)(F)F (stereo not given),Percent Effect,"30.3 µM, […]",24.46%
Cc1ccc(CN2Cc3nnn(C)c3C(COCC3CC3)C2)s1.O=C(O)C(F)(F)F (stereo not given),Percent Effect,"30.3 µM, […]",19.91%
Cn1cc(CN2Cc3c(cnn3C)C(COCC3CC3)C2)cn1.O=C(O)C(F)(F)F.O=C(O)C(F)(F)F (stereo not given),Percent Effect,"30.3 µM, […]",-2.121%
Cn1ncc2c1CN(Cc1ccc(F)cc1)CC2COCC1CC1.O=C(O)C(F)(F)F.O=C(O)C(F)(F)F (stereo not given),Percent Effect,"30.3 µM, […]",51.09%
Cc1ccc(CN2Cc3c(cnn3C)C(COCC3CC3)C2)s1 (stereo not given),Percent Effect,"30.3 µM, […]",92.44%
CNC(=O)[C@H]1C[C@@H]2CN(S(=O)(=O)c3ccc(C)cc3)C[C@@H]2N1C.O=C(O)C(F)(F)F,Percent Effect,"30.3 µM, […]",7.67%
CC(=O)Nc1nc(-c2ccc(F)cc2)c[nH]1,Percent Effect,"30.3 µM, […]",-6.024%
NCCC(=O)N1CCC2(CC1)CN(C(=O)Cc1ccc(Cl)cc1)CCO2,Percent Effect,"30.3 µM, […]",-0.5643%
CN1CC(=O)N(c2ccsc2)CC12CCN(S(C)(=O)=O)C2.O=C(O)C(F)(F)F (stereo not given),Percent Effect,"30 µM, 30.03 µM",2.434%
COCCN1C[C@H]2[C@@H](C1)N(Cc1ccc(C)o1)CC[C@H]2OC,Percent Effect,"30 µM, 30.03 µM",22.66%
COCCN1C[C@@H]2[C@@H](OC)CCN(Cc3ccc(C)o3)[C@@H]2C1.O=C(O)C(F)(F)F.O=C(O)C(F)(F)F,Percent Effect,"30.3 µM, […]",53%
COCCN1C[C@@H]2[C@@H](OC)CCN(Cc3ccco3)[C@@H]2C1.O=C(O)C(F)(F)F.O=C(O)C(F)(F)F,Percent Effect,"30.3 µM, […]",5.523%
C/C(=C\c1ccco1)CN(C)C(C)c1ccccn1 (stereo not given),Percent Effect,"30.3 µM, […]",72.9%
CC(c1ccccn1)N(C)Cc1ccc(CCC(C)(C)O)cc1 (stereo not given),Percent Effect,"30.3 µM, […]",34.83%
CCC(CO)N(C/C(C)=C/c1ccco1)Cc1ccccn1 (stereo not given),Percent Effect,"30.3 µM, […]",3.364%
O=C(c1cscn1)N1CCCCC1c1nc2cc(F)ccc2[nH]1 (stereo not given),Percent Effect,"30.3 µM, […]",28.33%
CCS(=O)(=O)NCCCNCc1c(C)nn(C)c1N(C)C,Percent Effect,30 µM,-21.2%
O=C(O)C(F)(F)F.O=C1CC(c2ccccc2)C2(CCN(CC3CC3)CC2)N1 (stereo not given),Percent Effect,"30 µM, 30.03 µM",17.34%
CCc1nc(C2CCCN2C(=O)Cc2cccs2)no1 (stereo not given),Percent Effect,30 µM,2.577%
Cc1cc(S(=O)(=O)NCC(C)(C)N)c(F)cc1F.Cl,Percent Effect,"30.3 µM, […]",25.52%
CCOc1nc2cnccc2n(CC(=O)NCc2ccco2)c1=O,Percent Effect,"30.3 µM, […]",-11.31%
CCCc1nc(NCCc2ccccc2)c2c(n1)c(C)nn2CC,Percent Effect,"30.3 µM, […]",98.89%
CCc1nc(NCCCn2cccn2)c2c(n1)c(C)nn2CC,Percent Effect,"30.3 µM, […]",-48.93%
CCCc1nc(NCCCOCC)c2c(n1)c(C)nn2CC,Percent Effect,"30.3 µM, […]",51.09%
CCCc1nc(NCCOC)c2c(n1)c(C)nn2CC,Percent Effect,"30.3 µM, […]",9.64%
CCn1nc(C)c2nc(C)nc(NCCCn3cccn3)c21,Percent Effect,"30.3 µM, […]",-10.11%
CCn1nc(C)c2nc(C)nc(NCCc3ccccc3)c21,Percent Effect,"30.3 µM, […]",36.57%
CCCc1nc(NCCCO)c2c(n1)c(C)nn2CC,Percent Effect,"30 µM, 30.03 µM",3.921%
CCCc1nc(NCCCOC)c2c(n1)c(C)nn2CC,Percent Effect,"30.3 µM, […]",-43.63%
CCCc1nc(NCCCn2cccn2)c2c(n1)c(C)nn2CC,Percent Effect,"30.3 µM, […]",56.39%
CCCNC(=O)CSCc1ccc(S(=O)(=O)N(C)C)o1,Percent Effect,"30.3 µM, […]",6.939%
Nc1nc2c(c(NCC(c3cccnc3)N3CCOCC3)n1)CCNC2 (stereo not given),Percent Effect,"30.3 µM, […]",45.62%
CCC(Nc1nnnn1-c1ccccc1)C(=O)NCc1cccs1 (stereo not given),Percent Effect,"30.3 µM, […]",14.73%
Cc1cnc(C(=O)N2Cc3ncn(C)c3C(COCC(C)C)C2)cn1.O=C(O)C(F)(F)F (stereo not given),Percent Effect,"30.3 µM, […]",30.84%
CN(CCc1noc(C2CC2)n1)C(=O)C1(N2CCCC2)CCCC1,Percent Effect,"30.3 µM, […]",28.86%
Cc1cc(NC(=O)NCCc2cccs2)n(C)n1,Percent Effect,"30 µM, 30.03 µM",-9.195%
O=C(CN1CCCS1(=O)=O)NCCOc1ccc2c(c1)CCC2,Percent Effect,"30 µM, 30.03 µM",22.18%
CCc1nc(C2CCCN2c2ncc(C(N)=O)cc2Cl)no1 (stereo not given),Percent Effect,"30.3 µM, […]",-6.943%
